HP1b chromo inh = inhibitors of HP1-beta chromodomain binding to methylated histone tails | P83916 | AlphaScreen HP1-beta / biotin-H3K9me3 peptide binding | Potency, µM (top dose mostly 114 µM), for the others: at the top dose activity change, negative = inhibition, actives largely listed as inhibitors | actives 0.56% (n = 390,000) | AID 540317; note: potency is the fitted concentration of half-maximal effect; nearly all actives have a fitted effect of over 70% in size
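Compound inhibition of the preformed complex between 50 nM HP1-beta and 50 nM biotinylated H3K9me3 peptide was read by AlphaScreen. Buffer was PBS pH 7.4 with 0.01% Tween-20. Incubations ran 30 min at room temperature, with 10 ug/mL donor/acceptor beads.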
BAZ2B block = BAZ2B (human) inhibition; actives 4.4% (n = 360,000); Q9UIF8; AlphaScreen BAZ2B-H3K14Ac peptide displacement; Potency, µM (doses to about 114 µM), inactives show at the highest dose activity change, negative = inhibition, hits mostly inhibitors; note: potency is the fitted concentration of half-maximal effect; % is set by controls: 0 for no effect and ±100 for the full control effect; nearly all actives have a fitted effect of over 60% in size
Target sequence (Q9UIF8 whole entry, looked up): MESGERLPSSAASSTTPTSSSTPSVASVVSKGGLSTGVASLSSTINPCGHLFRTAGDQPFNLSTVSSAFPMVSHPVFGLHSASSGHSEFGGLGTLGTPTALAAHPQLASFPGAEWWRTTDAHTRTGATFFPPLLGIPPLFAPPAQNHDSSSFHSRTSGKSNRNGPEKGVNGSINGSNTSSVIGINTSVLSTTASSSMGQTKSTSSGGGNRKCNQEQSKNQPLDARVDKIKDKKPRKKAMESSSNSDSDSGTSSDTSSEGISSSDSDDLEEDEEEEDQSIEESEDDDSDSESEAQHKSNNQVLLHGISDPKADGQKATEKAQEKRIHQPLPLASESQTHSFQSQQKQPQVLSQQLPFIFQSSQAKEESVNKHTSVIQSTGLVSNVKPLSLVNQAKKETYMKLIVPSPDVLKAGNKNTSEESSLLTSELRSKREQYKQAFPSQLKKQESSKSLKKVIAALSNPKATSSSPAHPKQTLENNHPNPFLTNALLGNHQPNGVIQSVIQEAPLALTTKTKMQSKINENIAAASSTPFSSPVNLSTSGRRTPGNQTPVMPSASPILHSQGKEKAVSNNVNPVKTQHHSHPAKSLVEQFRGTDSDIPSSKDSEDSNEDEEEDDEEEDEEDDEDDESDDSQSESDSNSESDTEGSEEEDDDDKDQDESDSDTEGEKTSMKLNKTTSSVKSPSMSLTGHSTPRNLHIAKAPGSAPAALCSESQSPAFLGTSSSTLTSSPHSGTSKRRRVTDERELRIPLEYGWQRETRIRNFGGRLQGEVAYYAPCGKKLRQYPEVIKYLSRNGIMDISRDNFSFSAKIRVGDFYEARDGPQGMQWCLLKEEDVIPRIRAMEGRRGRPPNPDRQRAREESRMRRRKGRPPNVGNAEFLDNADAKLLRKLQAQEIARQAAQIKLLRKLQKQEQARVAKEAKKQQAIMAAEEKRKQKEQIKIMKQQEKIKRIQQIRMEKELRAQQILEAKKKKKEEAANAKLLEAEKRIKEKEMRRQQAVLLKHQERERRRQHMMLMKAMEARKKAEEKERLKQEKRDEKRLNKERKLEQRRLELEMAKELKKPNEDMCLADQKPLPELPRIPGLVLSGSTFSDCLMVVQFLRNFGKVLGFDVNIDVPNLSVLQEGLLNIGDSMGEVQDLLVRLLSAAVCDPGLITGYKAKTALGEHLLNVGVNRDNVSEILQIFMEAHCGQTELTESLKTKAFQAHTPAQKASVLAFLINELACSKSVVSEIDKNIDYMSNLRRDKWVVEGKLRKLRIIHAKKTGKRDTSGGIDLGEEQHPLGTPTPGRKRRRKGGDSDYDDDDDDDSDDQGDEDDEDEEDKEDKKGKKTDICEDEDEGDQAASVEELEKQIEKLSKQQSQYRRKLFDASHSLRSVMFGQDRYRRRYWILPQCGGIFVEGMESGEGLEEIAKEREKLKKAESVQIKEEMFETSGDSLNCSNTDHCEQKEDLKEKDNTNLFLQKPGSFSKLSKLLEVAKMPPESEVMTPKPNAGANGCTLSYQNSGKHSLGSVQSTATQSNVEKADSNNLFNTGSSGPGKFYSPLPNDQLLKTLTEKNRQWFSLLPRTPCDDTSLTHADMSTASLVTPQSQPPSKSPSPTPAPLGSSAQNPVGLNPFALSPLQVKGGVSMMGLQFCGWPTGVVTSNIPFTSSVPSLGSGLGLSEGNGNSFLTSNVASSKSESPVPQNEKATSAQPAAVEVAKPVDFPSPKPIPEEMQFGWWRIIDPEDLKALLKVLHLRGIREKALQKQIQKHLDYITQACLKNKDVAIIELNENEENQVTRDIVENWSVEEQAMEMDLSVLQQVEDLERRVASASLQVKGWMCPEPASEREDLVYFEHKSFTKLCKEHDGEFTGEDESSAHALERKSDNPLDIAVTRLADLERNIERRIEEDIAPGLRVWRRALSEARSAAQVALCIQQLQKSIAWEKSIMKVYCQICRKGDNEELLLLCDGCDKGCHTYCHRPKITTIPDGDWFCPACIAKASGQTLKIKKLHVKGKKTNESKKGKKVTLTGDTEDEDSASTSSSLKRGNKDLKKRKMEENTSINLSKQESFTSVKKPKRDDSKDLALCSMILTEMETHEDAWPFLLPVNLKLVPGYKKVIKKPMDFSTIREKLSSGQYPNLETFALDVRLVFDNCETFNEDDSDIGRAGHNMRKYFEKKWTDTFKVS
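BAZ2B (50 nM) with biotin-H3(5-23)K14Ac peptide (50 nM) in PBS pH 7.4, 0.01% Tween-20, preformed 30 min, then compound 30 min at room temperature; top concentration 110uM. AlphaScreen streptavidin donor/nickel chelate acceptor beads (10 ug/mL final), 20 min dark, signal read.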
G9a inh = blocks human histone lysine methyltransferase G9a; Q96KQ7; G9a H3K9 monomethylation, AlphaScreen, 2 h; Potency, µM (series often up to 102 µM), for inactives: at the top dose activity, negative = inhibition, most hits filed as inhibitors; actives 8.8% (n = 350,000); AID 504332; note: potency is the fitted concentration of half-maximal effect; % is set by controls: 0 for no effect and ±100 for the full control effect; nearly all actives have a fitted effect of over 75% in size
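Signal arises when biotinylated H3K9 peptide, once monomethylated, bridges streptavidin donor and antibody-captured acceptor beads. Enzyme at 20 nM was preincubated 15 min with test compounds; peptide 500 nM and SAM 20 uM then reacted for 2 h.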
PI5P4K alpha inh = PI5P4K alpha (human) kinase inhibition | P48426 | PI5P4Kalpha enzyme, ADP-Glo luminescence, 60 min; hits give low values | max response, % | actives 1.2% (n = 330,000) | AID 652105; active = max response of -50% or lower; inconclusive = between -30% and -50%; inactive = -30% or higher; note: value at the top dose of about 77 µM; % is set by controls: 0 for no effect and ±100 for the full control effect
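PI5P4Kalpha ADP-Glo assay; 5 microM ATP final; 60 min RT reaction; HEPES pH 7.4/EGTA/CHAPS, 5% DMSO; controls lacking substrate or enzyme; luminescent end-point.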
JMJD2A Tudor = inhibitors of human JMJD2A Tudor domain; O75164; AlphaScreen JMJD2A-Tudor / H3K4me3 peptide binding; Potency, µM (highest dose often 114 µM), inactives show at the top dose activity change, negative = inhibition, hits mostly inhibitors; actives 4.4% (n = 390,000); note: potency is the fitted concentration of half-maximal effect; % is set by controls: 0 for no effect and ±100 for the full control effect; nearly all actives have a fitted effect of over 50% in size
PLK1 PBD inh = PLK1 (human) polo-box domain binding inhibition. P53350. Plk1 PBD binding of FITC phosphopeptide, fluorescence polarization. Potency, µM, inactives show max response, negative = inhibition, usual class: inhibitors. actives 2.8% (n = 360,000); note: potency is the fitted concentration of half-maximal effect; series mostly up to about 57 µM; % is set by controls: 0 for no effect and ±100 for the full control effect; nearly all actives have a fitted effect of over 65% in size
* = called active by the depositor; ? = inconclusive; · = no result given; [ ] = dose if it differs, or a comment. A selection: hits, their analogues and other compounds. The true share with any hit is near 12%. Unless noted, calls come from the whole dose curve; as a rule, active = well fitted curve in the direction sought with a large enough effect; inconclusive = small, poorly fitted or top-dose-only effect, or another doubt; inactive = no such curve, though single readings can be large; an effect the other way counts as inactive or inconclusive.

SMILES	HP1b chromo inh	BAZ2B block	G9a inh	PI5P4K alpha inh	JMJD2A Tudor	PLK1 PBD inh
COc1ccc(S(=O)(=O)c2c(Nc3ccc(C)cc3C)sc(C(=O)c3ccc(F)cc3)c2N)cc1	21%[57 µM]	-22%	?	·	-24%	·
O=C(NNc1c2ccccc2nc2ccccc12)c1ccccc1Cl	28%	-33%	26%	1	-3%	-1%
COc1ccc([C@H]2C[C@@H](n3cc(C4CC4)nn3)[C@H](O)CN2CC2CCCCC2)cc1	·	·	·	-1	·	3%
CNc1n[nH]c(=S)s1	25µM*	-24%	3.5µM*	-57*	5µM*	-23%
Cc1c(/C(O)=C2/C(=O)C(=O)N(Cc3cccnc3)C2c2ccccn2)cnn1-c1ccccc1 (centres undefined)	7%	50µM*	32µM*	2	?	-12%
CC(/C=C1\SC(=S)N(NC(=O)c2ccc(O)cc2)C1=O)=C\c1ccccc1	?	32µM*	?	-11	?	-7%
CCN(CC)CCCNC(=O)c1nn(C)c2c1CS(=O)(=O)c1ccccc1-2	16%	-7%	25µM*	·	-15%	·
CCCCOC(=O)c1ccc(Nc2nc3ccccc3c3nnc(C)n23)cc1	23%	-13%	-4%[59 µM]	·	-7%	·
COc1cc2c(cc1CN1CCN(C(=O)c3cc(OC)c(OC)c(OC)c3)CC1)OCO2	-38%	56µM*	11µM*	-2	25µM*	-1%
Cc1cccc(C2NC(=O)c3c(sc4c3CCN(C)C4)N2)c1O (centres undefined)	6%	-14%	?	·	-22%	·
CCn1c(SCC(=O)Nc2oc(-c3ccccc3)c(-c3ccccc3)c2C#N)nnc1-c1ccncc1	-18%	?	7.9µM*	8	?	?
Nc1nc2cc(S(=O)(=O)NC3=NCCCCC3)ccc2s1	30%	-21%	-21%[12.7 µM]	-8	-22%	21µM*
O=C1C=C(Nc2ccccc2)C(=O)c2ccccc21	?	7.9µM*	14µM*	-4	?	1%
O=C(CN(C(=O)CNC(=O)c1ccco1)c1ccc(F)cc1)NC1CCCC1	22%	0%	7%	6	-6%	3%
CSCCC(C(=O)NC1CCCC1)n1c(C2CCCC2)nc2ccccc21 (centres undefined)	·	·	·	-6	·	-5%
COc1ccccc1C(=O)N1CCN(c2cccc(Cl)c2)CC1	-6%	-4%	14%[59 µM]	-17	-30%[11.4 µM]	24µM*
COc1cc(/C=C2\C(=N)N3N=C(S(C)(=O)=O)SC3=NC2=O)cc(OC)c1OCCOc1cccc(C)c1	-15%	?	?	?	?	30µM*
Cc1ccc2c(CN3CCC(C)CC3)cc(=O)oc2c1	29%	-3%	45µM*	·	-5%	-2%
O=C(Cn1ccc2cc(S(=O)(=O)N3CCCC3)ccc21)NCc1ccco1	-18%	-11%[57.1 µM]	?	5	79µM*	?
CCCC[C@@H]1CCCO[C@@](C(=O)NCCOC)(C(F)(F)F)C1	26%	·	·	·	-14%	·
Cc1nn2c(=O)cc(COC(=O)c3cccs3)nc2s1	-17%	-13%	10%[59 µM]	·	-16%	·
Cc1ccc(S(=O)(=O)N/N=C/c2ccc(OCC(=O)N3CCOCC3)cc2)cc1	47%	-18%	-38%	3	-11%[11.4 µM]	-14%
CCCS(=O)(=O)N1CCN(CC2CC=CCC2)CC1 (centres undefined)	-55%	56µM*	7.1µM*	·	0.89µM*	-7%
C/C(=N/NS(=O)(=O)c1cccc([N+](=O)[O-])c1)c1ccncc1	39%	?	35µM*	-1	-18%	3µM*
CCN(C(=O)COC(=O)CCn1c(C)csc1=O)c1c(N)n(Cc2ccccc2)c(=O)[nH]c1=O	29%	-1%	29%[12.7 µM]	-3	2%	1%
COc1cc(O)ccc1-c1nc2ccc(Br)cn2c1Nc1ccccc1C	-12%	?	?	·	?	·
